Results taken from PubChem BioAssay (NCATS).
Records with an inconclusive call do not appear. Active and inactive are the calls of the source. Calls follow the shape of the dose curve; as a rule, active = well fitted inhibition curve with a large enough effect; inconclusive = small, poorly fitted or top-dose-only effect, or effect the other way; inactive = flat fitted curve, though single readings scatter.

target: Ubiquitin carboxyl-terminal hydrolase 2 (Homo sapiens) (UniProt O75604); assay: qHTS Validation Assay for Inhibitors of Ubiquitin-specific Protease USP2a Using CHOP2 as the Reporter (AID 463106); conditions: USP2a cleavage of CHOP2 reporter, enzymatic; series mostly up to 38.3 µM
Sequence (O75604 whole entry, looked up): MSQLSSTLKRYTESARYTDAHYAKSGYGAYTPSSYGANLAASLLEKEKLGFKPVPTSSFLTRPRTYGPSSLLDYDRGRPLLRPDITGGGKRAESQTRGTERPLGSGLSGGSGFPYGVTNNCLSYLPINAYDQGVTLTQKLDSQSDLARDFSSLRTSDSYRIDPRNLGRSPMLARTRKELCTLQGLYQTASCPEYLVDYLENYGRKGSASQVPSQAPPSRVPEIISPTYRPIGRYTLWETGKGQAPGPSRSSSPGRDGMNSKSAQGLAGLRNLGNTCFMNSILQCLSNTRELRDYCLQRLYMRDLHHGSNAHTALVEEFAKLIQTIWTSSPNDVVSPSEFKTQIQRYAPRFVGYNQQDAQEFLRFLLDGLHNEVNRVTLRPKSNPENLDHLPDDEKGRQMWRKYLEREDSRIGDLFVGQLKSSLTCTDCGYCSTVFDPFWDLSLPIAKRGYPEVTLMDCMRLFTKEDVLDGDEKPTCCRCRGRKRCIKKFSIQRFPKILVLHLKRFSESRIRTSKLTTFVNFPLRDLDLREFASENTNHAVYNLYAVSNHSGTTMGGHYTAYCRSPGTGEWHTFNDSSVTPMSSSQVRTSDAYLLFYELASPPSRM
From the text: NIH Molecular Libraries Screening Centers Network [MLSCN]
NIH Chemical Genomics Center [NCGC]
PI Name: Nicholson, Ben. Progenra Inc, Malvern, PA
Homeostasis of cellular proteins is maintained through a combination of synthesis and degradation. The pathway that accounts for the majority of protein degradation is the ubiquitin-proteasomal pathway. Ubiquitin (Ub) is highly conserved in all cells and the generation of a multi-Ub chain typically targets proteins for degradation by the proteasome. However, ubiquitination is highly reversible and dynamic. Deubiquitination, the reverse process, is catalyzed through the action of enzymes referred to as isopeptidases or deubiquitinating enzymes (DUBs). This group of enzymes is collectively responsible for maintaining adequate pools of free ubiquitin and regulating the ubiquitination status of cellular proteins. The class of DUBs referred to as the ubiquitin-specific proteases (USP) family functions endoproteolytically to cleave Ub chains from a wide range of protein substrates. USP2a deubiquitinates fatty acid synthase (FASN) which has recently been identified as an emerging oncology target. To identify inhibitors of USP2a a cell-free assay was employed.
The reporter enzyme chosen is an enterokinase called CHOP2, which is activated when the Ub is cleaved by USP2. The free and now activated reporter can subsequently act on its reporter substrate. […] The assay was developed by Progenra, Inc. and has been licensed for sale by LifeSensors, Inc. as Ub-CHOP2-Reporter-Kit (#PR1101).
NCGC Assay Protocol Summary:
The assay buffer, prepared fresh at the day of the assay, contains 20mM Tris-HCl pH 8.0, 2mM CaCl2, 2mM beta-Mercaptoethanol, 0.05% CHAPS. 3ul of 20nM (10nM final) USP2 core, which is stored on ice, is dispensed into a medium-binding black solid Kalypsys 1,536 well plate using the Kalypsys dispenser. The assay plate is then pinned with 23nL compound with the Kalypsys pintool in columns 5-48. The controls are pinned as follows: column 1 two-fold dilutions of 2M NEM in duplicate; column 2 2M NEM (final concentration 38.2mM); column 3&4 DMSO. The assay plate is incubated at RT for 30min. Subsequently, 1.5uL of 100nM (25nM final) Ub-CHOP2 and 1.5uL of 100nM (25nM final) Reporter Substrate (both stored on ice and protected from light) were dispensed into the plate using the Kalypsys dispenser. Plates were read after 60min RT incubation on a ViewLux (Perkin Elmer) plate reader using the following wavelengths Ex 485nm /Em 531nm.
Data were normalized to the to AC100 inhibition (NEM). Concentration-response curves were fitted to the normalized data and the concentration-response curves were then classified based on curve quality (r2), response magnitude and degree of measured activity. The time zero reading was used to flag fluorescence artifacts.
Keywords: ubiquitination, deubiquitination, proteases, profluorescent, MLSMR, MLPCN, NIH Roadmap, qHTS, NCGC

| Compound | outcome |
| --- | --- |
| CNC1(C)C2CCC(C2)C1(C)C (stereo not given) | inactive |
| CCn1cc(C(=O)O)c(=O)c2cc3c(cc21)OCO3 | inactive |
| CCc1c(C)[nH]c2c1C(=O)C(CN1CCOCC1)CC2 (stereo not given) | inactive |
| c1ccc2c(c1)CCCC2C1=NCCN1 (stereo not given) | inactive |
| CN/C(=C\[N+](=O)[O-])NCCSCc1ccc(CN(C)C)o1 | inactive |
| OCCN1CCN(CCCN2c3ccccc3C=Cc3ccccc32)CC1 | inactive |
| COC(=O)C1=C(C)NC(C)=C(C(=O)OC(C)(C)CN(C)CCC(c2ccccc2)c2ccccc2)C1c1cccc([N+](=O)[O-])c1 (stereo not given) | inactive |
| COCC(=O)O[C@]1(CCN(C)CCCc2nc3ccccc3[nH]2)CCc2cc(F)ccc2[C@@H]1C(C)C | inactive |
| CCCN(CCC)CCc1cccc2c1CC(=O)N2 | inactive |
| Cc1nc2ccccn2c(=O)c1CCN1CCC(C(=O)c2ccc(F)cc2)CC1 | inactive |
| C[C@]12CCC(=O)C=C1CC[C@@H]1[C@@H]2C(=O)C[C@@]2(C)[C@H]1CC[C@]2(O)C(=O)CO | inactive |
| NC(=O)c1ncn([C@@H]2O[C@H](CO)[C@@H](O)[C@H]2O)c1O | inactive |
| COc1cc2c(cc1OC)-c1cc(=Nc3c(C)cc(C)cc3C)n(C)c(=O)n1CC2 | inactive |
| CC1=NS(=O)(=O)c2cc(Cl)ccc2N1 | inactive |
| CN(C)CCCN1c2ccccc2Sc2ccccc21 | inactive |
| CCN(CC)CCCN(c1ccccc1)C1Cc2ccccc2C1 | inactive |
| CCCCNc1c(C(=O)OCC)c(C)nc2c1cnn2CC | inactive |
| CC(N=C(NC#N)Nc1ccncc1)C(C)(C)C (stereo not given) | inactive |
| Cc1nc2sccn2c(=O)c1CCN1CCC(=C(c2ccc(F)cc2)c2ccc(F)cc2)CC1 | inactive |
| O=C(O)CCCCCCCC(=O)O | inactive |

| Compound | outcome |
| --- | --- |
| COC(=O)[C@H]1[C@H]2C[C@@H]3c4[nH]c5cc(OC)ccc5c4CCN3C[C@H]2C[C@@H](OC(=O)c2cc(OC)c(OC)c(OC)c2)[C@@H]1OC | inactive |
| C[C@@H](O)[C@H]1C(=O)N2C(C(=O)O)=C(SCCN=CN)C[C@H]12 | inactive |
| CNCCC(Oc1ccccc1OC)c1ccccc1 (stereo not given) | inactive |
| NC/C=C/C(=O)O | inactive |
| C(=C\c1ccccc1)/CN1CCN(C(c2ccccc2)c2ccccc2)CC1 | inactive |
| CN(C)CCN(Cc1cccs1)c1ccccn1 | inactive |
| c1cc(CN2CCCCC2)cc(OCCCNc2nc3ccccc3s2)c1 | inactive |
| COc1cc(Cc2cnc(N)nc2N)cc(OC)c1OC | inactive |
| CN(C)C(=O)Oc1cccc([N+](C)(C)C)c1 | inactive |
| CC(C)(C)c1ccc(C(=O)CCCN2CCC(OC(c3ccccc3)c3ccccc3)CC2)cc1 | inactive |
| COc1cc(C(=O)OCCCN2CCCN(CCCOC(=O)c3cc(OC)c(OC)c(OC)c3)CC2)cc(OC)c1OC | inactive |
| Cc1ccc(/C(=C\CN2CCCC2)c2ccccn2)cc1 | inactive |
| CCCC(C(=O)OCCN(CC)CC)(c1ccccc1)c1ccccc1 | inactive |
| CCn1nc(C(=O)O)c(=O)c2cc3c(cc21)OCO3 | inactive |
| Cc1ccc(Cl)c(Nc2ccccc2C(=O)O)c1Cl | inactive |
| Cc1nc2c([nH]1)c(=O)n(C)c(=O)n2Cc1ccco1 | inactive |
| CSc1ccc(C(=O)c2[nH]c(=O)[nH]c2C)cc1 | inactive |
| Nc1nc(N)c2nc(-c3ccccc3)c(N)nc2n1 | inactive |
| NC(=O)N1c2ccccc2C=Cc2ccccc21 | inactive |
| CCCN(CCC)C(=O)C(CCC(=O)O)NC(=O)c1ccccc1 (stereo not given) | inactive |
